Source: ChEMBL document CHEMBL3988442, “University of Dundee, Small-Polar-MMV Screening Library” (2021)
Out of some 48,000 compounds screened, about 13,000 (27%) showed an effect of 50% or more. This is one part of the list.

Tested on: Wolbachia pipientis
Experiment: Anti-Wolbachia Cell-Based Screen
Assay type: functional
Parameters: scale not given: in the data most compounds retested in dose-response had high values
Conditions: 5 µM

Compared with `Cl.Cl.c1csc(N2[C@H](Cn3cncn3)C[C@@H]3CNCC[C@@H]32)n1`, `CCC(=O)N1CC[C@H]2[C@H](C[C@@H](Cn3cccn3)N2c2nccs2)C1.O=C(O)C(F)(F)F.O=C(O)C(F)(F)F` is higher in “Percent Effect” value: 3.496% for the first, 119.1% for the second.

First: CCC(=O)N1CC[C@H]2[C@H](C[C@@H](CN3CCCC3)N2c2nccs2)C1.O=C(O)C(F)(F)F.O=C(O)C(F)(F)F
Second: CC(=O)N1CC[C@H]2[C@H](C[C@@H](CN3CCCC3)N2c2nccs2)C1.O=C(O)C(F)(F)F.O=C(O)C(F)(F)F
The “Percent Effect” value of the first is higher: 104% for the first, 95.98% for the second.

Compared with `O=C(O)C(F)(F)F.O=C(O)C(F)(F)F.O=C(O)C(F)(F)F.c1cnn(C[C@@H]2C[C@@H]3CN(CC4CC4)CC[C@@H]3N2c2nccs2)c1`, `CN1CC[C@H]2[C@H](C[C@@H](CN3CCCC3)N2c2nccs2)C1.O=C(O)C(F)(F)F.O=C(O)C(F)(F)F.O=C(O)C(F)(F)F` is lower in “Percent Effect” value: 119.3% for the first, 105.1% for the second.

Compared with `CC(=O)N1[C@H](Cn2cncn2)C[C@@H]2CN(CC3CC3)CC[C@@H]21.O=C(O)C(F)(F)F`, `CCc1cnc(N2CC[C@H]3[C@@H]2CCC(=O)N3CC2CCOCC2)nc1.O=C(O)C(F)(F)F` is lower in “Percent Effect” value: -0.2509% for the first, -1.93% for the second.

First: CCCc1nnc(NC(C)c2ccc(F)cc2)o1 (stereo unspecified)
Second: Cc1ccc(CNC2(Cc3cc(-c4ccc(F)cc4)on3)COC2)o1
The “Percent Effect” value of the first is lower: -29.12% for the first, -24.42% for the second.

Compared with `Cc1cccc2c(CCNC(=O)[C@H](N)c3ccccc3)c[nH]c12`, `CCC(NCc1ccccc1)c1ccccc1OCC(=O)NC` (stereo unspecified) is higher in “Percent Effect” value: -3.898% for the first, -0.2413% for the second.

First: CSCC(=O)N1C[C@H]2CC[C@@H]1CN(C1Cc3ccccc3C1)C2
Second: Cn1cccc1C(=O)N1CC[C@@H]2[C@@H]1CC(=O)N2CC1CCOCC1
The “Percent Effect” value of the first is higher: 0.6506% for the first, -5.807% for the second.

First: CC1N(C)C(=O)COC12CCN(Cc1ccsc1)CC2.O=C(O)C(F)(F)F (stereo unspecified)
Second: CN(C)C(=O)CN1C(=O)CCC12CCN(Cc1ccsc1)CC2.O=C(O)C(F)(F)F
The “Percent Effect” value of the first is lower: -20.67% for the first, 105.6% for the second.

First: Cc1ccc(CN2CCC3(CCCC(=O)N3)CC2)s1.O=C(O)C(F)(F)F
Second: Cc1ccc(CN2CCC3(CCCN3S(C)(=O)=O)CC2)s1.O=C(O)C(F)(F)F
The “Percent Effect” value of the first is lower: -45.29% for the first, -3.179% for the second.

First: CN(C)C(=O)CN1C(=O)CCC12CCN(Cc1cccs1)CC2.O=C(O)C(F)(F)F
Second: Cc1ccc(CN2CCC3(CCC(=O)N3CC(=O)N(C)C)CC2)s1.O=C(O)C(F)(F)F
The “Percent Effect” value of the first is lower: 103.6% for the first, 113.5% for the second.

Going from `CN1CC(=O)N(c2cccc(F)c2)CC12CCN(Cc1ccsc1)C2.O=C(O)C(F)(F)F.O=C(O)C(F)(F)F` (stereo unspecified) to `Cc1ccc(CN2CCOC3(CCCN(C(=O)c4ccco4)C3)C2)s1.O=C(O)C(F)(F)F` (stereo unspecified), the “Percent Effect” value rises from 7.196% to 12.79%.

Compared with `CN(C)C(=O)CN1CCC2(CCCN(Cc3cccs3)C2)C1=O.O=C(O)C(F)(F)F` (stereo unspecified), `CN(C)C[C@H]1OC[C@@H]2CCN(C(=O)c3ccc[nH]3)C[C@@H]21.O=C(O)C(F)(F)F` is lower in “Percent Effect” value: -0.327% for the first, -11.36% for the second.

Going from `N#Cc1nccnc1N1CCC(CSc2ccccc2)C1` (stereo unspecified) to `O=C1NCCO[C@H]2CN(C(=O)Cc3csc4ccccc34)CC[C@@H]12`, the “Percent Effect” value rises from -2.144% to 14.47%.

Compared with `Cc1cc(C)nc(NCCSc2cnn[nH]2)n1`, `Cc1cc2c(=O)n(CCSc3cnn[nH]3)cnc2s1` is higher in “Percent Effect” value: 5.167% for the first, 114.6% for the second.

First: Cc1cc2c(=O)n(CCOCCO)cnc2s1
Second: Cc1cc2c(=O)n(CCSc3ncn[nH]3)cnc2s1
The “Percent Effect” value of the first is lower: -13.8% for the first, 95.33% for the second.

Compared with `Cc1csc2c(=O)n(CCSc3cnn[nH]3)cnc12`, `Cc1csc2c(=O)n(CCN3CCNCC3)cnc12` is lower in “Percent Effect” value: 116% for the first, -1.772% for the second.

First: CCc1ncc(-c2cn(CCSc3ncn[nH]3)nn2)cn1
Second: COc1ccc(-c2cn(CCSc3ncn[nH]3)nn2)cn1
The “Percent Effect” value of the first is lower: -12.01% for the first, 4.594% for the second.

Compared with `CCC1CCN(CCn2cnc3c(C)csc3c2=O)CC1`, `Cc1nn(C)c(C)c1CCC(=O)NCc1csc(N2CCCC2)n1` is higher in “Percent Effect” value: -5.154% for the first, -4.027% for the second.

First: CN(CCCc1cnn(C)c1)C(=O)Nc1cccc2[nH]ncc12
Second: Cc1cc(NC(=O)CNc2cccc(OC(F)F)c2C)n(C)n1
The “Percent Effect” value of the first is lower: -6.714% for the first, -2.043% for the second.

Compared with `CCc1cnc(N2CC3(CCN(C(=O)c4ccoc4)C3)C2)nc1`, `CCn1c(C(=O)N2CCCN(CC(N)=O)CC2)cc2ccccc21` is higher in “Percent Effect” value: -9.292% for the first, 113.2% for the second.

First: CC(=O)N(C)CC(=O)NC1(c2ccc(F)cc2)CCCC1
Second: CC(=O)c1ccc(NC(=O)c2ccc3c(c2)C2(CCCCC2)CN3)cc1.O=C(O)C(F)(F)F
The “Percent Effect” value of the first is lower: -10.47% for the first, 13.81% for the second.

Going from `CCCn1cnnc1CNC(=O)CC1C(=O)NCCN1CC=C(C)C` (stereo unspecified) to `Cc1nn(C)c(C)c1CCC(=O)NCC1(C(N)=O)CCOCC1`, the “Percent Effect” value rises from 0.5151% to 112%.

Going from `Cc1oncc1C(=O)N1CC[C@H]2[C@@H]1CCC(=O)N2CC1CCOCC1` to `Cc1oncc1C(=O)N1CC[C@H]2[C@@H]1CCC(=O)N2CC1CC1`, the “Percent Effect” value rises from 95.19% to 108%.

Compared with `O=C(O)C(F)(F)F.O=C1CC[C@H]2[C@H](CCN2c2ccccn2)N1CC1CCOCC1`, `Cc1noc(C)c1CN1CC[C@H]2[C@@H]1CCC(=O)N2CC1CCOCC1.O=C(O)C(F)(F)F` is higher in “Percent Effect” value: -16.88% for the first, 107.1% for the second.

Going from `O=C1C[C@H]2[C@H](CCN2C(=O)c2ccno2)N1CC1CC1` to `Cc1ccc(C(=O)N2CC[C@@H]3[C@H]2CCC(=O)N3CC2CC2)o1`, the “Percent Effect” value falls from 88.14% to 4.088%.

Going from `Cc1nc(CN2C(=O)CC[C@@H]3[C@H]2CCN3C(=O)c2ccno2)cs1` to `Cn1cccc1C(=O)N1CC[C@H]2[C@@H]1CCC(=O)N2CC1CC1`, the “Percent Effect” value falls from 0.107% to -7.905%.

Going from `O=C1CC[C@@H]2[C@@H](CCN2C(=O)C2CCOCC2)N1CC1CC1` to `c1cnn(Cc2nnc(C3CCN(C4CCOCC4)CC3)n2C2CC2)c1`, the “Percent Effect” value rises from -4.769% to -3.51%.

Going from `CCc1nc(CC(=O)NCC2(C(N)=O)CCOCC2)cs1` to `Cc1nn(C)c(C)c1CC(=O)NCC1(C(N)=O)CCOCC1`, the “Percent Effect” value rises from 13.26% to 121.1%.

Compared with `Cn1ccc2c(C(=O)NCC3(C(N)=O)CCOCC3)cccc21`, `Cc1nn(C)c(Cl)c1C(=O)NCC1(C(N)=O)CCOCC1` is higher in “Percent Effect” value: -19.6% for the first, 99.78% for the second.

Compared with `CCN(CC)c1ccc(NC(=O)NCC2(C(N)=O)CCOCC2)cn1`, `CCN(CC)c1ccc(C(=O)NCC2(C(N)=O)CCOCC2)cn1` is lower in “Percent Effect” value: -0.5907% for the first, -5.685% for the second.

First: Cc1nn(CC(=O)NCC2(C(N)=O)CCOCC2)c(C)c1Cl
Second: Cc1nn(C(C)(C)C)c(C)c1C(=O)NCC1(C(N)=O)CCOCC1
The “Percent Effect” value of the first is higher: 113.9% for the first, -1.881% for the second.

First: Cc1nn(C)c(C)c1S(=O)(=O)NCC(C)(O)c1ccc2c(c1)OCO2 (stereo unspecified)
Second: Cc1nn(C)c(C)c1S(=O)(=O)NCC1(C(N)=O)CCOCC1
The “Percent Effect” value of the first is lower: 12.95% for the first, 87.99% for the second.

Compared with `Cc1nn(C)c(C)c1S(=O)(=O)N(CC(N)=O)CC(C)C`, `Cc1nc(C)c(CCNC(=O)NC2CC(=O)N(C(C)(C)C)C2)s1` (stereo unspecified) is lower in “Percent Effect” value: 0.7063% for the first, -0.9476% for the second.

First: CC(C)C1CN(Cc2nccn2C(C)C)CCC(=O)N1CC1CC1 (stereo unspecified)
Second: CC(C)CN1CCN(Cc2nc3ccccc3[nH]2)[C@H]2CS(=O)(=O)C[C@H]21
The “Percent Effect” value of the first is lower: -13.37% for the first, -2.653% for the second.

Going from `CN(C)Cc1nc(C(C)(C)NC(=O)c2ccc3ccccc3c2)no1` to `CC(O)CN1CCN(C(=O)c2cc3ccccc3n2C)CC1` (stereo unspecified), the “Percent Effect” value rises from -5.67% to 80.19%.

First: Cc1cc(C(=O)NCC2(C(N)=O)CCOCC2)nn1C(C)(C)C
Second: Cc1csc(CCCNC(=O)NC2CC(=O)N(C(C)(C)C)C2)n1 (stereo unspecified)
The “Percent Effect” value of the first is lower: 9.321% for the first, 79.6% for the second.

First: CCc1nc(CCNC(=O)NC2CC(=O)N(C(C)(C)C)C2)cs1 (stereo unspecified)
Second: CC(C)(C)SCCCC(=O)N1CCC(Nc2cccnn2)CC1
The “Percent Effect” value of the first is higher: 17.05% for the first, -0.09307% for the second.

Compared with `CCn1c(C(=O)N2CCN(C(=O)COC)CC2)cc2ccccc21`, `CCn1c(C(=O)N2CCN(C(=O)NC(C)C)CC2)cc2ccccc21` is higher in “Percent Effect” value: -7.431% for the first, -5.351% for the second.

Compared with `CCn1c(CN2CCN(CC(N)=O)CC2)nc2c(F)cccc21`, `CCC(O)CN1CCN(C(=O)c2cc3ccccc3n2CC)CC1` (stereo unspecified) is higher in “Percent Effect” value: -7.265% for the first, 81.21% for the second.

Going from `CCn1c(C(=O)N2CCN(CC(C)O)CC2)cc2ccccc21` (stereo unspecified) to `CCn1c(C(=O)N2CCN(CC[S+](C)[O-])CC2)cc2ccccc21` (stereo unspecified), the “Percent Effect” value rises from -3.08% to 101.9%.

Going from `Cc1cccc2cc(C(=O)N3CCSCC3)n(C)c12` to `CC(O)CN1CCN(C(=O)c2cccc(CC#N)c2)CC1` (stereo unspecified), the “Percent Effect” value rises from -17.56% to 0.248%.

Compared with `NC(=O)CN1CCCN(C(=O)c2ccn(-c3cccc(F)c3)n2)CC1`, `CC(O)CN1CCN(C(=O)c2cccn2Cc2ccncc2)CC1` (stereo unspecified) is higher in “Percent Effect” value: -12.78% for the first, -5.756% for the second.

First: COc1ccc(C)cc1-c1csc(Cn2ccc(=O)[nH]c2=O)n1
Second: CC(Nc1cccc(CN2CCOC2=O)c1)C(=O)N1CCNC1=O (stereo unspecified)
The “Percent Effect” value of the first is lower: -13.88% for the first, -9.338% for the second.

Going from `O=C(COc1ccccc1F)NCCC(O)c1ccco1` (stereo unspecified) to `O=C(CCc1ccco1)N1CCC(Nc2cccnn2)CC1`, the “Percent Effect” value rises from -8.311% to 108.6%.

Going from `CCN(c1cccc(F)c1)S(=O)(=O)c1cc(C(=O)O)cc2c1CCC2` to `Cc1nn(CC(=O)N2CCC(Nc3cccnn3)CC2)c(C)c1Cl`, the “Percent Effect” value falls from -8.987% to -11.96%.

Going from `Cc1cnn(CCC(=O)N2CCC(Nc3cccnn3)CC2)c1` to `Cc1ccc(CCC(=O)N2CCC(Nc3cccnn3)CC2)cc1`, the “Percent Effect” value rises from 5.382% to 118.9%.

Compared with `Cc1ccc(NC2CCN(C(=O)CCc3ccco3)CC2)nn1`, `Cc1noc(Cl)c1CCC(=O)N1CCC(Nc2cccnn2)CC1` is higher in “Percent Effect” value: -2.742% for the first, 97.17% for the second.

Going from `Cc1noc(Cl)c1CCC(=O)N1CCC(CC(N)=O)CC1` to `COCCCC(=O)N1CCC(Nc2cccnn2)CC1`, the “Percent Effect” value rises from -2.795% to 100.5%.
